MazF activator: MazEF (E. coli) toxin RNase activation. FAM/BHQ RNA-DNA oligo cleavage fluorescence, 5 h. actives 0.32% (n = 350,000). activation, % at 20 µM. P0AE70; in the data active = activation above about 50%
Target sequence (P0AE70 whole entry, looked up): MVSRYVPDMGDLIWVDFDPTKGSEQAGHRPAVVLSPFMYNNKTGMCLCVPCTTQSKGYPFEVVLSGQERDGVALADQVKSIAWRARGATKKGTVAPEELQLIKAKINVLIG
PfHsp40 rescue: compounds rescuing yeast from Plasmodium falciparum HSP40 toxicity. S. cerevisiae expressing PfHsp40, growth rescue, ATP luminescence. growth rescue, % at 12.5 µM. actives 0.68% (n = 340,000); in the data active = growth rescue above about 28%, passing the limit was not always enough; inconclusive = no clear call, values can overlap the other calls;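 note: yeast W303a lacking pdr1 and pdr3 grown in galactose medium; growth measured after three days at 30 °C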
PrPC surface inh: cell surface PrPC inhibition, primary TR-FRET screen; TR-FRET read-out; inhibition, % at 13.8 µM; actives 0.43% (n = 370,000); in the data active = inhibition above about 24%; note: 0% = median of the test wells and 100% = reference compound wells
SSB-PriA inh: blocks PriA binding to SSB C-terminal tail; AlphaScreen SSBct-PriA binding, biotinylated peptide; inhibition, % at 33 µM; actives 0.6% (n = 430,000); in the data active = inhibition mostly above about 37%, no sharp cut-off; inactive = mostly below about 20%;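 note: plate controls were negative control peptide for no effect and reference peptide for full effect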
PrP 5UTR inh: inhibition of PrP 5' UTR reporter expression; cell-based PrP 5' UTR mRNA reporter, plate reader; inhibition, % (no concentration beside the values); AID 488862; actives 0.35% (n = 340,000); in the data active = inhibition above about 52%; note: 0 = median of the neutral control wells
Starred values were filed as active, the others as inactive; ! = not confirmed by another sample. Compounds with a hit are over-represented: about 1.8% of the library has one in this group of screens.

For O=C(O)c1ccc(-c2sc(Nc3ccccc3)n[n+]2-c2ccc(F)cc2)cc1 the results were MazF activator 5.6, PfHsp40 rescue -0.5, SSB-PriA inh -1.1 and PrP 5UTR inh -19.0.
Screening O=[N+]([O-])c1ccccc1Nc1cccc(F)c1 returned MazF activator 3.2, PfHsp40 rescue -0.7, PrPC surface inh -4.1, SSB-PriA inh 48.7* and PrP 5UTR inh -23.9.
`Cc1cc2cc(C(c3nnnn3Cc3ccco3)N3CCc4ccccc43)c(=O)[nH]c2cc1C` (stereo not given) gave MazF activator 79.2*, PfHsp40 rescue 0.1, PrPC surface inh 1.8, SSB-PriA inh 8.9 and PrP 5UTR inh -14.1.
COCCn1c(NS(=O)(=O)c2ccc(C)cc2)c(S(=O)(=O)c2ccc(C)cc2)c2nc3ccccc3nc21 was read as SSB-PriA inh 63.0*.
Screening Nc1nc(-c2ccccn2)nc(N)c1Cc1c(F)cccc1Cl returned MazF activator 1.5, PfHsp40 rescue -0.1, PrPC surface inh 12.2, SSB-PriA inh 35.2 and PrP 5UTR inh -8.3.
Cc1ccc2[nH]c3c(N4CCN(Cc5ccc6c(c5)OCO6)CC4)ncnc3c2c1 was read as PrPC surface inh 6.4.
O=C(Nc1nc(-c2ccccn2)cs1)c1cc(S(=O)(=O)N2CCOCC2)ccc1Cl was read as SSB-PriA inh 116.0*.
For C=CCCC1(C)NNc2nc(=O)c(C)nn21 (stereo not given) the results were SSB-PriA inh 98.0*.
Cc1c(C(=O)O)oc2c1ccc1ccccc12 was read as MazF activator -6.8, PfHsp40 rescue 2.1, PrPC surface inh 3.2, SSB-PriA inh -12.8 and PrP 5UTR inh -10.4.
`Cc1ccc2c(C)c(C(=O)N3CCCC(C(N)=O)C3)oc2c1C` (stereo not given) gave MazF activator -1.9, PfHsp40 rescue -1.4, PrPC surface inh -2.0, SSB-PriA inh -7.7 and PrP 5UTR inh -28.9.
Screening Cc1ccc2nc3cc([N+](=O)[O-])cc([N+](=O)[O-])c3cc2c1 returned MazF activator 354.2*, PfHsp40 rescue 2.9, PrPC surface inh -0.3, SSB-PriA inh -6.4 and PrP 5UTR inh -50.4.
`CCOC(=O)N1CCN(C(=O)c2ccc3c(=O)n(Cc4ccccc4OC)c(=S)[nH]c3c2)CC1` gave MazF activator 4.4, PfHsp40 rescue 28.7*, PrPC surface inh -5.2, SSB-PriA inh 6.6 and PrP 5UTR inh -2.7.
For COc1ccnc(CSC(N)=Nc2ccc(F)cc2)c1 the results were MazF activator 0.4, PfHsp40 rescue -0.7, PrPC surface inh -8.1, SSB-PriA inh 45.7* and PrP 5UTR inh -15.5.
Screening CC(=O)c1ccc(NC(=O)CN2C(=O)COc3ccccc32)cc1 returned SSB-PriA inh 56.1*.
Cc1ccccc1N1C(=O)CC(N(O)c2ccccc2)C1=O (stereo not given) was read as MazF activator 2.5, PfHsp40 rescue -1.0, PrPC surface inh 1.5, SSB-PriA inh 10.0 and PrP 5UTR inh -17.8.
For O=C(OCc1cn([C@H]2C[C@H](c3ccc(Cl)cc3)N(CC3CCCCC3)C[C@@H]2O)nn1)c1ccccc1 the results were MazF activator 0.5 and PrPC surface inh -0.3.
C=CCC[C@@H](Cc1ccc(F)cc1)C(=O)OC[C@@H](Cc1c[nH]c2ccccc12)NC(=O)[C@@H](CC=C)CC(=O)NCCO was read as MazF activator -4.9, PfHsp40 rescue 39.7*, PrPC surface inh -1.3, SSB-PriA inh 3.3 and PrP 5UTR inh -33.1.
`O=[N+]([O-])c1ccccc1Nc1ccccc1[N+](=O)[O-]` gave MazF activator 7.0, PfHsp40 rescue -1.3, PrPC surface inh -2.0, SSB-PriA inh 0.5 and PrP 5UTR inh -5.4.
For COc1cccc(CNC(=O)C2CCCN(S(=O)(=O)c3cccc4nonc34)C2)c1 (stereo not given) the results were MazF activator -1.5, PfHsp40 rescue 38.1*, PrPC surface inh -17.0, SSB-PriA inh -12.1 and PrP 5UTR inh -14.3.
Screening O=C(CSc1cccc2cccnc12)c1ccc([N+](=O)[O-])cc1 returned SSB-PriA inh 57.6*.
For O=C(CSc1ccc(Cl)cc1)N1CCN(c2c(Cl)cccc2[N+](=O)[O-])CC1 the results were MazF activator 7.1, PfHsp40 rescue 66.2*, PrPC surface inh -5.1, SSB-PriA inh 14.2 and PrP 5UTR inh -15.0.
`NC(=O)NNC1=Nc2cccc3cccc1c23` gave MazF activator -4.0, PfHsp40 rescue 0.0, PrPC surface inh -6.2, SSB-PriA inh 4.1 and PrP 5UTR inh -0.3.
For COc1ccccc1NC(=O)CSc1nc(N)c(C#N)cc1C#N the results were MazF activator -6.1, PfHsp40 rescue -0.9, PrPC surface inh 1.1, SSB-PriA inh -18.8 and PrP 5UTR inh -16.3.
Screening S=C(Nc1ccc2nccnc2c1)N1CCOCC1 returned MazF activator 1.2, PfHsp40 rescue -0.1, PrPC surface inh -4.0, SSB-PriA inh 70.6* and PrP 5UTR inh -65.7.
COc1cc2c3nnc(-c4ccc(F)cc4)c-3cn(Cc3ccccc3)c2cc1OC was read as MazF activator active, PfHsp40 rescue 1.1, PrPC surface inh 17.6, SSB-PriA inh -3.2 and PrP 5UTR inh -15.6.
Screening CSc1ccc2c(c1)N(CCC1CCCCN1C)c1ccccc1S2 (stereo not given) returned MazF activator 27.1, PfHsp40 rescue 1.4, PrPC surface inh -15.5, SSB-PriA inh 40.1* and PrP 5UTR inh -4.5.
Screening O=c1[nH]c(-c2ccccc2)cn1C1CCN(Cc2ccc(-c3nc4ccc(Br)cc4nc3-c3ccccc3)cc2)CC1 returned PrPC surface inh 31.4*.
`NS(=O)(=O)c1ccc(N2CCCC2=O)c([N+](=O)[O-])c1` gave MazF activator 2.6, PfHsp40 rescue -0.6, PrPC surface inh -12.5, SSB-PriA inh -11.4 and PrP 5UTR inh 8.4.
For c1ccc(COc2ccc(-c3cc4nc(NCCOc5ccccc5)ccn4n3)cc2)cc1 the results were PrPC surface inh 9.6.
Screening COc1ccc(-c2csc(NC(=O)/C=C/c3ccc([N+](=O)[O-])cc3)n2)cc1OC returned SSB-PriA inh 69.0*.
Cc1ccc(C(O)c2ncc(-c3ccccc3F)[nH]2)c(C)c1 (stereo not given) was read as PrPC surface inh -4.6.
COCCOc1cc(N)c(Cl)cc1Cl was read as MazF activator 4.5, PfHsp40 rescue -0.7, PrPC surface inh -9.0, SSB-PriA inh -12.8 and PrP 5UTR inh -11.1.
Cc1ccnc2c(=O)cc[nH]c12 was read as SSB-PriA inh 104.0*.
Screening CC(Oc1ccccc1)C(=O)Nc1nc(-c2ccccn2)cs1 (stereo not given) returned MazF activator -3.5, PfHsp40 rescue -0.4, PrPC surface inh 9.5, SSB-PriA inh 5.3 and PrP 5UTR inh 5.8.
`O=S(=O)(c1ccccc1)C1CC2CCC(C1)N2S(=O)(=O)c1cnc[nH]1` (stereo not given) gave SSB-PriA inh -6.0.
Screening O=C(CSc1ccccc1C(=O)N1CCN(c2ccccc2)CC1)N1CCCC1 returned MazF activator 0.8, PfHsp40 rescue -0.5, PrPC surface inh -6.4, SSB-PriA inh 5.8 and PrP 5UTR inh 10.7.
Screening COc1cc2[nH]c(=S)nc(NC3CCCCCC3)c2cc1OC returned MazF activator 3.8, PfHsp40 rescue -1.1, PrPC surface inh 24.7*, SSB-PriA inh 10.3 and PrP 5UTR inh -2.7.
Nc1c(NC2CCCCC2)c2ccccc2oc1=O was read as MazF activator -5.4, PfHsp40 rescue 0.0, PrPC surface inh 1.1, SSB-PriA inh 50.0*! and PrP 5UTR inh -21.9.
NC(=O)NC(=O)CC1SC(=NN=C2CSC(=O)N2)NC1=O (stereo not given) was read as SSB-PriA inh 73.6*.

From PubChem
